Screening results (PubChem)
Compounds with a hit are over-represented: about 2% of the library has one in this group of screens.
aSyn yeast inh: rescues yeast growth from alpha-synuclein toxicity; Potency, µM (highest dose often 46.1 µM), without a hit: at the highest dose growth rescue (activation), most hits filed as activators; Yeast expressing alpha-synuclein, growth rescue, BacTiter-Glo, 24 h; AID 652106; 0.14% of 370,000 active; also: % of control where 0% means no effect; nearly all actives have a fitted effect of over 65% in size
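Galactose-induced alpha-syn yeast (OD600=0.02, raffinose-pregrown) + pinned cpd, 24 hr, 30 deg C; growth by BacTiter-Glo luminescence. Growth restoration scores as activation.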
TDP-43 yeast inh: rescues yeast growth from TDP-43 toxicity. TDP-43 expressing yeast growth rescue, BacTiter-Glo, 24 h. Potency, µM (top dose mostly 46.1 µM), inactives show at the top dose growth rescue (activation), actives largely listed as activators. 1.8% of 410,000 active. AID 652104; also: % of control where 0% means no effect; nearly all actives have a fitted effect of over 50% in size
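Yeast cells expressing TDP-43 under galactose induction are exposed to compounds for 24 hr at 30 deg C. BacTiter-Glo luminescence measures growth, so protective compounds score as activators.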
Rango complex inh: inhibitors of Rango-importin beta complex formation. Potency, µM (titrated, usually from 92.2 µM), inactives show at the highest dose inhibition of complex formation. 0.031% of 340,000 active. Q14974. Rango CFP/YFP FRET sensor + importin beta, 45 min; calls by dose curve;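 also: 0% = DMSO wells and 100% = buffer wells lacking importin beta; nearly all actives have a fitted effect of over 15% in size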
Target sequence (Q14974 whole entry, looked up): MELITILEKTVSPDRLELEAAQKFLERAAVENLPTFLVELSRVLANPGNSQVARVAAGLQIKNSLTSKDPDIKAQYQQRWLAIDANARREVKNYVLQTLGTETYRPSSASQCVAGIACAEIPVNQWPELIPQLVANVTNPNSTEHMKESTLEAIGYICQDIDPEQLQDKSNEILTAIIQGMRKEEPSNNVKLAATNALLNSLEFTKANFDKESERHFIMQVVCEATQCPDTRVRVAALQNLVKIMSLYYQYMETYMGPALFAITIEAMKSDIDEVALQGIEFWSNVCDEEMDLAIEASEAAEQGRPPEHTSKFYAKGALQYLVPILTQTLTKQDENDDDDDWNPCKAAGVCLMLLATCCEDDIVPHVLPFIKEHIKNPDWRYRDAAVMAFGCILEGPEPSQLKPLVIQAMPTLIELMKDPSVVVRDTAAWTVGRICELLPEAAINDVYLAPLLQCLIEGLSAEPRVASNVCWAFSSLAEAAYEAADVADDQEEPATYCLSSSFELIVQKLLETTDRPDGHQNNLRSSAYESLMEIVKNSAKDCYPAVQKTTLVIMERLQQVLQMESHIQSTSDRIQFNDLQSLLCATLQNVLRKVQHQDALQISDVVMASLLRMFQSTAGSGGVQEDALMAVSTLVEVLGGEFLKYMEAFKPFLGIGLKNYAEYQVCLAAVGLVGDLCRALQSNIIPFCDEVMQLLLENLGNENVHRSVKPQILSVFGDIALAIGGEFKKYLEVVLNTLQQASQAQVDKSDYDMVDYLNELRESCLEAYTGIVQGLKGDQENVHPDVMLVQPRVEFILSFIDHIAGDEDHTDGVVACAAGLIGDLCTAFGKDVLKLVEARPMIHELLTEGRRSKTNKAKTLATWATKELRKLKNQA
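FRET biosensor Rango (snurportin 1 IBB between N-terminal EYFP and C-terminal Cerulean), 50 nM in PBS/1 mM DTT/0.02% Tween-20/0.1% BSA, preincubated 5 min RT with compound; 0.125 microM importin beta added, 45 min RT, CFP/YFP FRET ratio read.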
Abeta rescue: compounds reversing amyloid beta toxicity in yeast; yeast expressing A-beta42, growth rescue, OD600, 48 h; response scale: 0% DMSO, 100% iron-clioquinol control; AID 1347071; 0.063% of 410,000 active; Potency, µM (top dose mostly 46.1 µM), most hits filed as activators; also: nearly all actives have a fitted effect of over 55% in size
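Yeast growth medium received pinned compounds, then yeast cells expressing toxic A-beta were added; plates incubated at 30 C for 48 hr. Growth read as absorbance at 600 nm, normalized to DMSO and equimolar FeCl3 plus clioquinol controls.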
Rango dissoc inh: inhibition of RanGTP-driven Rango-importin beta dissociation; O95149+P62826; Biochemical FRET Rango-importin beta, RanGTP-induced dissociation; Potency, µM (series often up to 46.1 µM), inactives show at the top dose activity change, negative = inhibition; 0.071% of 340,000 active; AID 540253; calls by dose curve; also: % of control where 0% means no effect; nearly all actives have a fitted effect of over 45% in size
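Two FRET readings bracket the reaction: one 5 min after compound meets Rango–importin beta, another 45 min after RanGTP-RCC1 (0.6 uM Ran, 0.2 uM RCC1, 2 mM GTP) is added. Only the second defines inhibition.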
ASM inhibitor: human S-ASM enzyme inhibition | Potency, µM (doses to about 57.5 µM), without a hit: at the top dose activity change, negative = inhibition, hits mostly inhibitors | P17405 | AID 504937 | placental ASM, HMU-PC fluorogenic substrate, 60 min | 0.006% of 340,000 active
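Steps: dispense placental human ASM, pin compound, wait 10 min at room temperature, add HMU-PC0 substrate at 9 uM final, incubate 60 min at 37 °C, add stop solution raising pH to 10, read fluorescence.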
An asterisk follows results filed as active; i = inactive; ? = inconclusive; · = no result given; [ ] = remark or other dose. Unless noted, calls follow the shape of the dose curve; as a rule, active = well fitted curve in the direction sought with a large enough effect; inconclusive = small, poorly fitted or top-dose-only effect, or another doubt; inactive = no such curve, though single readings can be large; an effect the other way counts as inactive or inconclusive. Potency is read from the fitted curve at half-maximal effect.

SMILES	aSyn yeast inh	TDP-43 yeast inh	Rango complex inh	Abeta rescue	Rango dissoc inh	ASM inhibitor
Nc1c(Cl)cc(C=O)cc1Cl	1%	·	·	·	·	·
CCCCC1(C)NC(=O)c2c(C)sc(C(=O)OCC)c2N1 (stereo not given)	14%	20µM*	3%	i	2%	46%
CC1=Nc2cc(C(=O)O)ccc2Sc2ccc(Br)cc21	-8%	35µM*	2%	i	-13%	-1%
O=C(Nc1cccc(C(F)(F)F)c1)c1cc(-c2ccco2)on1	-2%	-2%	-3%	i	2%	-1%
CCCCOc1ccc(C(=O)NCCc2csc3nc(-c4ccccc4F)nn23)cc1	·	0%	·	i	·	·
O=S(=O)(NCc1nc2cccnc2n1Cc1ccc(F)cc1)c1ccc(Cl)s1	·	19%	·	i	·	·
O=C(O)Cn1cc(C(=O)c2ccco2)c2ccccc21	0%	2%	-1%	i	28%	-1%
Cc1ccc(C)c2nc3sc(C(=O)O)cc3cc12	-71%	14µM*	0%	i	-17%	123%
C/C(=N\NC(N)=S)c1ccccc1	-5%	21%	-3%	?	-7%	-1%
O=C(c1cccn2c(=O)c3cc(Cl)ccc3nc12)N1CCN(c2ccccc2F)CC1	·	25%	·	i	·	·
Nc1ccc2c(c1)C(=NO)c1cc([N+](=O)[O-])ccc1-2	6.3µM*	11µM*	8%	i	-10%	-12%
Cc1ccc(C2CN(C)C3(C(=O)Nc4ccccc43)C23COc2ccccc2C3=O)cc1 (stereo not given)	3%	3.5µM*	-3%	i	11%	-2%
Cc1cccc(Cn2c(-c3cccc(Br)c3)nc3ccccc32)c1	·	14µM*	·	i	·	·
COc1ccc2[nH]cc(CCNC(=O)c3cnn(-c4ccc(C)cc4)c3C3CCN(C(=O)OC(C)(C)C)CC3)c2c1	·	12%	·	i	·	·
CCC(Sc1nc2cc(OC)c(OC)cc2c(=O)n1CCc1ccc(Cl)cc1)C(=O)NCCOC (stereo not given)	·	10%	·	i	·	·
O=[N+]([O-])c1cc(/C=N/O)ccc1Sc1ccccc1	19%	3.2µM*	-2%	i	2%	-12%
CCOc1ccc(C(=O)c2cn(CC(=O)Nc3ccc(F)c(F)c3)c3cc4c(cc3c2=O)OCCO4)cc1	·	-28%	·	i	·	·
COc1ccc(C(=O)O/N=C(\N)c2ccc(OC)c(OC)c2)c(OC)c1	2%	?	-5%	i	0%	4%
C[C@@H](NC(=O)c1[nH]cnc1C(=O)Nc1ccccc1)c1ccccc1	-7%	22µM*	3%	i	4%	-6%
Cc1nn2c3c(cnc2c1-c1ccc(F)cc1)C(=O)CC(c1ccccc1)C3 (stereo not given)	·	4%	·	i	·	·
CCOC(=O)c1c(C)oc2ncnc(N3CCN(c4ccccc4OC)CC3)c12	·	?	·	i	·	·
O=C(c1cn(-c2ccc(Cl)c(Cl)c2)nn1)C1CC1	10%	8.9µM*	17%	i	-8%	2%
COc1ccc(NC(=O)/C=C/c2cc(Br)ccc2OC)cc1	-9%	-5%	6%	i	2%	-8%
CCC(=O)NC(=S)Nc1cccc(NC(=O)c2ccccc2C)c1	11%	3%	1%	i	7%	-3%
O=C(CSc1ncc(-c2ccccc2)[nH]1)Nc1ccc(Cl)cc1	·	22µM*	·	i	·	·
Cc1cc(Cl)ccc1OCC(=O)NC(=S)Nc1ccccc1N1CCOCC1	3%	-26%	-2%	i	-2%	-2%
O=C(O)C1CCCCC1C(=O)Nc1ccc2c(c1)OCCO2 (stereo not given)	-10%	-13%	-5%	i	?	-1%
CC1=C(C)CC2C(C1)C(=O)c1ccc(Br)cc1S2(=O)=O (stereo not given)	-3%	5µM*	0%	i	-14%	-5%
CCc1ccc(-c2nnn(CCC(=O)OC)n2)cc1	8%	16µM*	-3%	i	0%	5%
CCCCOc1ccc(CC(=O)N(C)O)cc1	6%	·	·	·	·	·
